Assay outcomes deposited in PubChem by National Center for Advancing Translational Sciences (NCATS).
HCMV antiviral: qHTS Assay for inhibitors of the human cytomegalovirus (HCMV) | HFF cells, HCMV-luciferase reporter, 72 h; hits give low values | activity change, negative = inhibition, % at 57.5 µM | hit rate 4.5% among 410,000; in the data active = activity change below about -60%; inconclusive = no clear call, values can overlap the other calls; inactive = above about -39%
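Human foreskin fibroblasts infected with luciferase-reporter HCMV at MOI 1 PFU/cell, compounds at two doses. Luciferase measured 72 h post infection; normalized to buffer-only basal and Salinomycin (10uM) controls.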
Tb PYK inh: qHTS of Trypanosoma Brucei Inhibitors | TbPYK enzyme, Kinase-Glo Plus ATP luminescence, 45 min | pyruvate kinase (Trypanosoma brucei), Q57TT1 | hit rate 0.12% among 410,000 | AID 624173, 2012 | Potency, µM (doses to about 76.8 µM), usual class: inhibitors; also: nearly all actives have a fitted effect of over 50% in size
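Assay buffer: 50 mM TEA pH 7.2, 100 mM KCl, 10 mM MgCl2, 0.05% BSA, 0.01% Tween-20. Pyruvate kinase from T. brucei plus substrate met compound, then ADP (130 uM final). Luminescence was read post 45 min RT.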
Vaccinia Venus: qHTS for Stage-Specific Inhibitors of Vaccinia Orthopoxvirus: Venus Reporter Primary qHTS. Vaccinia virus Venus reporter expression, fluorescence. Potency, µM (series often up to 36.5 µM), usual class: inhibitors. hit rate 0.46% among 330,000; calls by dose curve; tested in A549 cells; also: nearly all actives have a fitted effect of over 30% in size
LmPK inh: qHTS Assay for Inhibitors of Leishmania Mexicana Pyruvate Kinase (LmPK) | Potency, µM (titrated, usually from 57.5 µM), actives largely listed as inhibitors | AID 1721, 2009 | hit rate 0.37% among 290,000 | purified LmPK, Kinase-Glo ATP luminescence, 1 h
Target sequence (Q27686 whole entry, looked up): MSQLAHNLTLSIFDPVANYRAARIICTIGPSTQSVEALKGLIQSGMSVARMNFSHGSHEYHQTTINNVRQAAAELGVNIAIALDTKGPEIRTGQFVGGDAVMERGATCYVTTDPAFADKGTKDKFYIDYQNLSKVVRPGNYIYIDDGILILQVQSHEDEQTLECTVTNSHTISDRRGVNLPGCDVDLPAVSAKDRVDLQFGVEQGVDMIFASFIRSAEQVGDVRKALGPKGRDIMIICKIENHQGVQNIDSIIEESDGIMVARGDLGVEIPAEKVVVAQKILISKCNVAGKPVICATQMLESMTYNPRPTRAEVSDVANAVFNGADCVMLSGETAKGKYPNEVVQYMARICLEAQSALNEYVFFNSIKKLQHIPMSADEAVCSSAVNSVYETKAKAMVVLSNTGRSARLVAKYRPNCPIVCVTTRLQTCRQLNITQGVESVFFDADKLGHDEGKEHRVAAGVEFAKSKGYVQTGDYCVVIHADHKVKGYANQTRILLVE
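Kinase-Glo luminescence read after 1 h RT reaction of 0.1 nM LmPK with 0.5 mM PEP and 0.1 mM ADP. Activity scaled between uninhibited and enzyme-free controls.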
VACV mCherry inh: qHTS for Stage-Specific Inhibitors of Vaccinia Orthopoxvirus: mCherry Reporter Primary qHTS | Vaccinia virus mCherry reporter infection, fluorescence | Potency, µM (doses to about 36.5 µM), most hits filed as inhibitors | hit rate 0.63% among 310,000; calls by dose curve; tested in A549 cells; also: nearly all actives have a fitted effect of over 35% in size
Of the large screens only hits and unclear results are named; the others gave an inactive call. This is a sample that favours compounds with a hit; in the whole collection about 5% have one here. Unless noted, calls follow the shape of the dose curve; as a rule, active = well fitted curve in the direction sought with a large enough effect; inconclusive = small, poorly fitted or top-dose-only effect, or another doubt; inactive = no such curve, though single readings can be large; an effect the other way counts as inactive or inconclusive.

COc1ccc(-c2nnc(SCC(=O)c3ccc(C)o3)o2)cc1	Vaccinia Venus inconclusive, VACV mCherry inh 28µM
CN1Cc2c(N3CCOCC3)nc3sc(C(=O)c4ccc(Br)cc4)c(N)c3c2CC1(C)C	HCMV antiviral -94.7, VACV mCherry inh 6.31µM
C(#Cc1ccccc1)C[N+]1(CC#Cc2ccccc2)CCCCC1	HCMV antiviral -62
CCOc1ccccc1-n1c(SCC(=O)N(C(C)C)C(C)C)nnc1-c1cccnc1	none
c1ccc(Nc2ncnc3sccc23)cc1	HCMV antiviral -60.7
CC(=O)NCCCNC(=S)NCCCN(Cc1ccc(Cl)cc1)c1ccc(Br)cn1	Vaccinia Venus 11µM, VACV mCherry inh inconclusive (no result: LmPK inh)
Cc1ccc(CCC(=O)Nc2ccc([N+](=O)[O-])cc2Cl)o1	none
CCOCCCNC(=S)N1CCN(c2nc(-c3ccc(F)cc3)cs2)CC1	HCMV antiviral -85 (no result: Vaccinia Venus, VACV mCherry inh)
CC(=O)C1=NN(c2ccccc2)C(c2cccs2)N1c1ccc(N(C)C)cc1 (stereo unspecified)	HCMV antiviral -80 (no result: Vaccinia Venus, VACV mCherry inh)
COC(=O)c1nn(-c2ccc3c(c2)OCO3)cc1O	LmPK inh 18µM (no result: Vaccinia Venus, VACV mCherry inh)
COc1ccc(Oc2ccc(/C=N/NC(=O)c3cccnc3)cc2[N+](=O)[O-])cc1	HCMV antiviral -80
C=CCNC(=S)/C(=C(\[O-])c1ccc(Cl)cc1)[n+]1ccccc1	none
Cc1ccc(-c2nc3cc(Cl)ccc3o2)cc1	LmPK inh inconclusive
CC(C)(C)c1ccc(C2CC2C(=O)N/N=C\c2ccc[nH]2)cc1 (stereo unspecified)	HCMV antiviral -100, Vaccinia Venus 4µM, VACV mCherry inh inconclusive
COc1ccc(-c2nc3ccccc3c(=O)o2)cc1	LmPK inh 18µM
O=C(CCSCc1ccc(Cl)cc1)NC1CCCC1	HCMV antiviral -101.8
CCCc1nc(SCC(=O)N2CCOCC2)c2c(C)c(C)sc2n1	HCMV antiviral -78
COc1ccc(N=C2SC(CC(=O)Nc3ccccc3OC)C(=O)N2Cc2ccco2)cc1 (stereo unspecified)	VACV mCherry inh inconclusive
Cc1ccc(S(=O)(=O)n2cc(C=O)c3ccccc32)cc1	none (no result: Vaccinia Venus, VACV mCherry inh)
O=C1/C(=N\S(=O)(=O)c2cccs2)C([n+]2ccccc2)=C([O-])c2ccccc21	HCMV antiviral -66 (no result: Vaccinia Venus, VACV mCherry inh)
c1ccc(-c2nc(-c3ccccn3)nc(-c3ccccn3)n2)nc1	none
COc1ccccc1CNC(=O)C1CCC1	none
COc1ccc(N(C(=O)C2COc3ccccc3O2)C(C(=O)NC2CCCCC2)c2ccccc2)cc1OC (stereo unspecified)	HCMV antiviral -63.4
Cc1ccc(S(=O)(=O)NCC(=O)N(CC2CCCO2)C(C(=O)NCC2CCCO2)C(C)C)cc1 (stereo unspecified)	none
O=C(O)c1ccc(CNCc2cccc(OCc3ccc(F)cc3)c2)cc1	HCMV antiviral inconclusive
CC(CNC(=S)Nc1cc(F)cc(F)c1)CSc1ccc(Cl)cc1 (stereo unspecified)	VACV mCherry inh inconclusive
COc1ccc([N+](=O)[O-])cc1CSc1nnc(NC(C)=O)s1	none
CC(=O)N1CCOc2ccc(S(=O)(=O)NCCc3ccc(S(N)(=O)=O)cc3)cc21	none
CN1Cc2c(N3CCOCC3)nc3sc(C#N)c(N)c3c2CC1(C)C	none
CCc1ccc(S(=O)(=O)N(C(C)=O)c2ccc3oc4c(c3c2)CCCC4)cc1	HCMV antiviral -91.6 (no result: LmPK inh)
Cc1nnc(Oc2ccc([N+](=O)[O-])cc2)c2ccccc12	HCMV antiviral -96 (no result: Vaccinia Venus, VACV mCherry inh)
COCCCNC(=O)CCCn1c(SCC(=O)c2ccc(Br)cc2)nc2c(sc3ccccc32)c1=O	none (no result: LmPK inh)
COc1ccc(CCN(Cc2cccs2)S(=O)(=O)c2ccc(-n3cnnn3)cc2)cc1OC	HCMV antiviral inconclusive, Vaccinia Venus inconclusive, VACV mCherry inh inconclusive
COc1ccc(/C=C/C(=O)Nc2cccc(S(=O)(=O)NC3=NCCCCC3)c2)cc1	none (no result: Vaccinia Venus, VACV mCherry inh)
Cc1cc(C)n(/N=C/c2cccs2)c(=O)c1C#N	HCMV antiviral -76 (no result: Vaccinia Venus, VACV mCherry inh)
COc1cccc(-c2cnc3c(NC=O)cc(-c4ccc(O)c(OC)c4)cn23)c1	none (no result: LmPK inh)
CCCc1c(Cc2cccc(F)c2)ncn1CCc1ccccc1OC	HCMV antiviral -61 (no result: Tb PYK inh, Vaccinia Venus, LmPK inh, VACV mCherry inh)
Cc1ccc(/C(O)=C2\C(=O)C(=O)N(C)C2c2ccccc2)cc1 (stereo unspecified)	none (no result: LmPK inh)
COc1cc(OC)c(OC)cc1/C=C/C(=O)c1ccc(NS(=O)(=O)c2ccc(C)cc2)cc1	HCMV antiviral -78, VACV mCherry inh inconclusive
COc1ccc(OCCNc2cc(N3CCCCC3)ccc2[N+](=O)[O-])cc1	HCMV antiviral inconclusive, VACV mCherry inh inconclusive
Cc1ccc(NC(=O)C2(C)Cc3ccccc3C(=O)O2)cc1 (stereo unspecified)	HCMV antiviral -60
O=NN(CCc1ccncc1)c1ccc(OCc2ccccc2)cc1	none
CC[C@@H]1CCC[C@@H](O)[C@@H](C)C(=O)O[C@H](C)[C@@H](C)C/C=C(C)/C(OC)=C\C(=O)N(C)C([C@@H](C)CC)C(=O)N(C)[C@@H](C(C)C)C(=O)N(C)[C@@H](COC)C(=O)N2CCC[C@H]2C(=O)N(C)[C@@H](C(C)C)C(=O)N2CCC[C@H]2C(=O)O1 (stereo partly specified)	HCMV antiviral -101.9, Vaccinia Venus inconclusive, VACV mCherry inh inconclusive (no result: LmPK inh)
O=C(Nc1ccc(Oc2cccnc2)cc1)C1CCN(Cc2ccc(F)cc2)CC1	Vaccinia Venus inconclusive
O=C(c1cc(-c2cccc(Cl)c2)on1)N1CCCC1	none
CS(=O)c1ccccc1O (stereo unspecified)	none (no result: Vaccinia Venus, VACV mCherry inh)
Cc1cc(OCCOCCN(C)CCO)cc(C)c1Cl	none
O=[N+]([O-])c1ccc(O)c2ncccc12	HCMV antiviral -99, Vaccinia Venus inconclusive, VACV mCherry inh 10µM
O=C(Nc1ccc2oc(-c3ccc4ccccc4c3)nc2c1)c1cccc(Cl)c1Cl	none (no result: LmPK inh)
Cc1ccc(NC(=O)Cn2nc(Cc3ccncc3)c3ccccc3c2=O)c(Cl)c1	HCMV antiviral -96.9 (no result: LmPK inh)
NS(=O)(=O)c1ccc(NC(=O)C(=O)NCCC(=O)O)cc1	none
COc1cc(NC(=O)Nc2nnc([C@H]3C[C@H](O)[C@@H](CO)O3)s2)cc(OC)c1OC	none (no result: LmPK inh)
O=C(Nc1ccc2nc3n(c(=O)c2c1)CCCCC3)c1cccc(C(F)(F)F)c1	HCMV antiviral -68.5, Vaccinia Venus inconclusive, VACV mCherry inh inconclusive (no result: LmPK inh)
COc1ccc(C(=O)Nc2cccc(-c3nc4ncccc4o3)c2C)cc1	none (no result: VACV mCherry inh)
CCn1cc(C(=O)NCCCN2CCCC2)c(=O)c2cc(S(=O)(=O)N3CCc4ccccc4C3)ccc21	none (no result: Vaccinia Venus, VACV mCherry inh)
Oc1ccc(/C=N/Nc2nc(-c3ccc(Cl)cc3)cc(C(F)(F)F)n2)cc1	HCMV antiviral -77, Vaccinia Venus 11µM, VACV mCherry inh 11µM
Cc1ccc(/C=C/C(=O)NCCCN2CCN(CCCNC(=O)/C=C/c3ccc(C)cc3)CC2)cc1	none
Cc1ccnc(NC(=O)CCCOc2cc(=O)n(C)c3ccccc23)c1	HCMV antiviral -101.3, Vaccinia Venus inconclusive, VACV mCherry inh inconclusive
O=C(CC1(O)C(=O)N(C/C=C/c2ccccc2)c2ccccc21)c1ccccn1 (stereo unspecified)	HCMV antiviral -71 (no result: Vaccinia Venus, VACV mCherry inh)
